The panel holds about 83,000 compounds, 20% with a hit somewhere; the sample as a whole holds those more often.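 Compound tested at a single concentration for 48 hours in 96-well plates; a percent growth value below 10 was scored as active.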 Unmarked numbers belong to inactive results. Calls of active or inactive are those of the source.
Key:
Test in all cases: NCI-60 one-dose screen, 48 h (100 = growth as untreated, 0 = no growth, -100 = all killed)
Settings in all cases: 10 µM
[1] = system: HCT-15 colon
[2] = system: HT29 colon
[3] = system: SNB-75 CNS
[4] = system: SNB-19 CNS
[5] = system: U251 CNS
[6] = system: PC-3 prostate
[7] = system: SK-MEL-5 melanoma
[8] = system: UACC-62 melanoma
[9] = system: LOX IMVI melanoma
[10] = system: SK-MEL-28 melanoma

| SMILES | growth [1] | growth [2] | growth [3] | growth [4] | growth [5] | growth [6] | growth [7] | growth [8] | growth [9] | growth [10] |
| --- | --- | --- | --- | --- | --- | --- | --- | --- | --- | --- |
| CN(C)c1nc(NCCNS(=O)(=O)c2ccc(C(=O)/C=C/c3ccccc3)cc2)nc(Nc2ccc(F)cc2)n1 | -67.2% (active) | -59.8% (active) | 87.3% | 41.7% | -56.2% (active) | 16.4% | 30.2% | 26.5% | -100% (active) | 31.4% |
| CC1(C)CC[C@]2(C(=O)NCCCNCCCCNCCCN)CC[C@]3(C)C(=CC[C@@H]4[C@@]5(C)Cc6c([nH]c7ccccc67)C(C)(C)[C@@H]5CC[C@]43C)[C@H]2C1 | 85% | 92.4% | 101% | 57.9% | 89.5% | 65.8% | 81.5% | 116% | 92.6% | 102% |
| OCCNc1oc(-c2ccccc2)nc1[P+](c1ccccc1)(c1ccccc1)c1ccccc1 | 77.8% | 10.4% | -1.51% (active) | 4.29% (active) | 14.7% | 10.6% | -100% (active) | -66.4% (active) | 2.03% (active) | 3.6% (active) |
| COc1ccc(C(=O)/C=C/c2cc(F)cc(C(F)(F)F)c2)cc1S(N)(=O)=O | -77.9% (active) | -68.3% (active) | 63.2% | -92.6% (active) | -72.9% (active) | -10.2% (active) | 3.71% (active) | -55.5% (active) | -91.3% (active) | -68.4% (active) |
| C=C(C)[C@@H]1CC[C@]2(C(=O)OC)CC[C@]3(C)[C@H](CC[C@@H]4[C@@]5(C)CC[C@H](N)C(C)(C)[C@@H]5CC[C@]43C)[C@@H]12 | -97.2% (active) | -70.6% (active) | -91.5% (active) | -99.3% (active) | -85.4% (active) | -28.2% (active) | -54.9% (active) | -97.9% (active) | -98.4% (active) | -100% (active) |
| O=C(/C=C/Nc1ccccc1)c1ccc2c(c1)Nc1ccccc1S2 | 80.4% | 90.4% | 106% | 36.3% | 38% | 78.5% | 96.7% | 68.9% | 79.9% | 100% |
| COc1nccnc1NS(=O)(=O)c1ccc(NC2=C(Cl)C(=O)c3nc(C)ccc3C2=O)cc1 | 93.7% | 120% | 111% | 97.9% | 96.9% | 80.2% | 100% | 101% | 71.7% | 121% |
| O=C(Cn1nc(-c2ccccc2)ccc1=O)NN1C(=O)c2ccccc2C1=O | 99.2% | 120% | 107% | 89.8% | 102% | 97.8% | 100% | 106% | 92.7% | 108% |
| COc1ccsc1/C=N/NC(=O)c1[nH]c2ccc(Br)cc2c1-c1ccccc1 | 1.32% (active) | -12.2% (active) | 20.1% | 21.8% | 6.55% (active) | 5.35% (active) | -47.3% (active) | 9.1% (active) | -18% (active) | 30.8% |
| O=C(CSc1nnc(-c2c[nH]c3ccccc23)n1-c1ccccc1)c1ccc(Br)cc1 | 44% | 57.4% | 38.8% | 70.2% | 61.6% | 46.2% | 17.2% | 35.2% | 41.8% | 34.9% |
| Cc1ccc(NC(=O)c2ccc(-n3c(=O)[nH]c4ccccc4c3=O)cc2)cc1 | 88.7% | 104% | 50.5% | 68.4% | 91.9% | 96.1% | 90.9% | 82.4% | 85.1% | 102% |
| CN1CCO/C1=C(/NC(=O)c1ccc(Cl)cc1)[P+](c1ccccc1)(c1ccccc1)c1ccccc1 | 107% | 57.7% | 91.6% | 76.5% | 84.1% | 68.2% | 70.3% | 48.5% | 39.8% | 75.5% |
| Cc1ccc(C(=O)N/C(=C2/OCCN2C)[P+](c2ccccc2)(c2ccccc2)c2ccccc2)cc1 | 110% | 59.7% | 99.9% | 74.1% | 75.5% | 62.5% | 72.2% | 48.2% | 44.8% | 72.2% |
| O=C(NO)c1ccc(CN2CCN(c3nc(-c4ccccc4)c4ccccc4n3)CC2)cc1 | 22.5% | 30.4% | 81.7% | 22.8% | 15.2% | 30.8% | -95.9% (active) | -23.9% (active) | -60.6% (active) | 24.1% |
| COc1ccc(/C=C/C(=O)c2ccc(N3CCN(C)CC3)cc2)c(C(F)(F)F)c1 | -68.5% (active) | -52% (active) | 97.7% | 54.5% | 5.33% (active) | 43.5% | 36.7% | -31.4% (active) | -86.4% (active) | 52% |
| CC(=O)Nc1ccc(-n2cnc3cc(-c4ccc(NS(C)(=O)=O)cc4)ccc32)cc1 | 32.4% | 34.2% | 35.6% | 61.1% | 59.8% | 62.8% | 69.5% | 54.7% | – | 85.3% |
| Nc1nc(Nc2ccc(Cl)cc2)n(Cc2cccc(Br)c2)n1 | -52.7% (active) | 11.4% | -23.9% (active) | -12.3% (active) | -12.4% (active) | 0.572% (active) | -100% (active) | -82.3% (active) | – | -61.1% (active) |
| Nc1nc2c(F)c(F)c(F)c(F)c2s1 | 102% | 104% | 83.1% | 99.8% | 96.5% | 104% | 95.7% | 96.6% | – | 109% |
| Cn1cc(-c2cc(N)n3nc(-c4c[nH]c5ccc(Br)cc45)cc3n2)c2cc(Br)cnc21 | -96.3% (active) | -86.3% (active) | -19.6% (active) | -35.9% (active) | -76.5% (active) | -44.8% (active) | -99% (active) | -75% (active) | -94.5% (active) | -87.1% (active) |
| Cc1cc(C(F)(F)F)ccc1C(=O)Nc1sc2c(c1C#N)CCC(=O)C2 | -69.5% (active) | -27.8% (active) | -5.51% (active) | -2.98% (active) | 12% | 4.6% (active) | -98.9% (active) | -81.3% (active) | 2.84% (active) | -83.9% (active) |
| COC(=O)C(Cc1ccc(O)c(O)c1)NC(=O)C(CSC/C=C(\C)CCCC(C)CCCC(C)CCCC(C)C)NC(C)=O (stereo not drawn) | 15.5% | 40.5% | 42.8% | 10.8% | 4.85% (active) | 2.28% (active) | 36.8% | 13% | 19.7% | 25.1% |
| O=C(NO)c1ccc(CNC(=O)[C@H]2Cc3c([nH]c4ccccc34)[C@H](c3ccccc3)N2)cc1 | 72.4% | 20.2% | 52.3% | 39.4% | 13.4% | 33.3% | 8.18% (active) | -24.5% (active) | – | 6.06% (active) |
| N#Cc1c(Cl)nc(SCc2ccc(F)cc2)nc1-c1ccc(F)cc1 | 87% | 66.6% | 123% | 98% | 92.8% | 91.1% | 86.2% | 86% | 90.2% | 104% |
| Cc1ccc2nc(COc3ccc(C(=O)NNC(=S)NCCc4ccccc4)cc3)[nH]c2c1 | 100% | 112% | 120% | -16.6% (active) | 24% | 81.4% | 89% | 49.9% | – | 92.9% |
| COc1cc(NC(=O)c2cc(-c3ccc(F)cc3F)ccc2O)cc(OC)c1OC | 41.1% | 110% | 40.9% | 31.1% | 32.6% | 21.9% | -15.7% (active) | 0.606% (active) | – | 25% |
| COc1cc(/C=C/C(=O)c2cc(OC)c(OC)c(OC)c2)ccc1Oc1nc(Nc2ccc(F)cc2)nc(N(C)C)n1 | -40.3% (active) | -50.9% (active) | -64.8% (active) | -46.7% (active) | -72.9% (active) | -20% (active) | -76.2% (active) | -80.7% (active) | – | -72.1% (active) |
| COc1ccc(-c2nc(S(=O)(=O)c3ccccc3)c(S(C)(=O)=O)o2)cc1 | -73% (active) | -55.2% (active) | 77.1% | 84.4% | 12% | 78.2% | 66.5% | 33.5% | -85.3% (active) | -82.9% (active) |

Reference: PubChem BioAssay (NCI)
